Measured values from the supplement of paper PMC10849652.
About 7,900 targets were measured; listed, in parts, are those with a hit and a random draw of the rest. About 0.6% of all pairs of compound and target were hits.

What was measured:
Test in all cases: log2 fold change, soluble protein after heating vs DMSO (PISA); higher = thermal stabilisation; K562 cells, 10 uM, 30 min; active = over 0.2 and 3.5 SD of the protein, either way, in both replicates (recomputed)
[1] = compound: C1=CC=C(C=C1)[C@H](COC2=CC3=C(C=C2)NC(=O)N3)NC(=O)C4=CC=CN(C4=O)CC5=CC(=C(C=C5)F)F
In short: (§1)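 K562 cells (2×10^6 cells/mL) were treated with 10 μM compound for 30 min, and aliquots were heated for 3 min over 48°C-58°C. Pooled aliquots were extracted in PBS with 0.5% NP-40 at 4°C, and the supernatant after 21,000xg for 90 min was measured by TMTpro 16plex LC-MS/MS with channel sums equalised. Reported thermal stability, relative to control samples and from duplicates, is a log2 fold change.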

[2] = compound: CC1=C(SC2=C1C(=N[C@H](C3=NN=C(N32)C)CC(=O)N)C4=CC=C(C=C4)Cl)C
In short: as §1

[3] = compound: CC1=C2C(=CC=C1)N=C(N(C2=O)C3=CC=CC=C3C)CN4C=NC5=C(N=CN=C54)N
In short: as §1

[4] = compound: Cc1sc2c(c1C)C(c1ccc(Cl)cc1)=N[C@@H](CC(=O)OC(C)(C)C)c1nnc(C)n1-2
In short: as §1

[5] = compound: c1ccc([C@@H]2C[C@H]2NC2CCNCC2)cc1
In short: as §1

Measured: log2 fold change

TGFBR1 isoform 2 (UniProt P36897)
inactive: [1] -0.001 | [2] 0.029 | [3] -0.047 | [4] -0.029 | [5] 0.026

TFRC (UniProt P02786)
inactive: [1] 0.058 | [2] 0.032 | [3] 0.008 | [4] 0.011 | [5] 0.021

SLC38A9 (UniProt Q8NBW4)
Chain of UniProt Q8NBW4 (Q8NBW4 whole entry, looked up): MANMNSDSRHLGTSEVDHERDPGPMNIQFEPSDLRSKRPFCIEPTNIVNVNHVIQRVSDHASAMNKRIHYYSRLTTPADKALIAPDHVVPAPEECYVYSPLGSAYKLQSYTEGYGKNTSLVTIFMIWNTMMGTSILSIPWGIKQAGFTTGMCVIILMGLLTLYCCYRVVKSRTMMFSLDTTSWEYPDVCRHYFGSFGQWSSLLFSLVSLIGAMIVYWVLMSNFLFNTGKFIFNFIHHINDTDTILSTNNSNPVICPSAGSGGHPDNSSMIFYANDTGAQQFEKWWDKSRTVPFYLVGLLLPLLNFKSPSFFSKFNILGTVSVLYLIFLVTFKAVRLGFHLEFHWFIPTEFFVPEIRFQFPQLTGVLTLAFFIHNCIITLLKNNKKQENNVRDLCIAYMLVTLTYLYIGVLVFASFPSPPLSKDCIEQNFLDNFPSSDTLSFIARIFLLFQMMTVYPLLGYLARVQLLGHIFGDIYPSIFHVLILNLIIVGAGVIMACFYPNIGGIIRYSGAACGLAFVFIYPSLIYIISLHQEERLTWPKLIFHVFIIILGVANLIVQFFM
inactive: [1] 0.053 | [2] -0.019 | [3] 0.065 | [4] -0.014 | [5] 0.042

SMARCAD1 isoform 2 (UniProt Q9H4L7)
inactive: [1] -0.029 | [2] 0.071 | [3] 0.214 | [4] -0.129 | [5] 0.004

SUOX (UniProt P51687)
Chain of UniProt P51687 (P51687 whole entry, looked up): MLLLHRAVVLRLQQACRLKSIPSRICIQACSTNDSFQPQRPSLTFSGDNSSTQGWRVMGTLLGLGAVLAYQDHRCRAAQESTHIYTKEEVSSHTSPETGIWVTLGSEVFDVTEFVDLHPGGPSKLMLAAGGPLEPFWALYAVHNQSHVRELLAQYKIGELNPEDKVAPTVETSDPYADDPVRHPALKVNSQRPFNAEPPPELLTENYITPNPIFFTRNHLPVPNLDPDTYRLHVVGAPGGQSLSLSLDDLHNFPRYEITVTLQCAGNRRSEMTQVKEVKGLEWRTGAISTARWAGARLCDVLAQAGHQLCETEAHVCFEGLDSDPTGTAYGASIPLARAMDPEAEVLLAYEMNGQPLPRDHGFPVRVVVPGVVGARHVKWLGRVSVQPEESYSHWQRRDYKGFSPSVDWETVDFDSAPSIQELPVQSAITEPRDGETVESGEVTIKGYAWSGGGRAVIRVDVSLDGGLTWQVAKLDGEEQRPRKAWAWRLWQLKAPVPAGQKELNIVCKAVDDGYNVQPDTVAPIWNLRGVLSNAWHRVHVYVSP
inactive: [1] 0.01 | [2] 0 | [3] 0.096 | [4] -0.011 | [5] -0.021

SULT1A1 (UniProt P50225)
inactive: [1] -0.083 | [2] 0.064 | [3] -0.021 | [4] -0.06 | [5] -0.066

STOM (UniProt P27105)
inactive: [1] 0.06 | [2] -0.019 | [3] -0.014 | [4] -0.021 | [5] 0.082

SMIM20 isoform 2 (UniProt Q8N5G0)
Chain of UniProt Q8N5G0 (Q8N5G0 whole entry, looked up): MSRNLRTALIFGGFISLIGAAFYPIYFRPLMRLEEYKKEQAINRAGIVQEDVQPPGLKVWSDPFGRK
inactive: [1] 0.019 | [2] -0.034 | [3] 0.081 | [4] -0.125 | [5] -0.1

SMCHD1 (UniProt A6NHR9)
inactive: [1] 0.129 | [2] 0.141 | [3] 0.063 | [4] 0.01 | [5] 0.036

STXBP5 (UniProt Q5T5C0)
Chain of UniProt Q5T5C0 (Q5T5C0 whole entry, looked up): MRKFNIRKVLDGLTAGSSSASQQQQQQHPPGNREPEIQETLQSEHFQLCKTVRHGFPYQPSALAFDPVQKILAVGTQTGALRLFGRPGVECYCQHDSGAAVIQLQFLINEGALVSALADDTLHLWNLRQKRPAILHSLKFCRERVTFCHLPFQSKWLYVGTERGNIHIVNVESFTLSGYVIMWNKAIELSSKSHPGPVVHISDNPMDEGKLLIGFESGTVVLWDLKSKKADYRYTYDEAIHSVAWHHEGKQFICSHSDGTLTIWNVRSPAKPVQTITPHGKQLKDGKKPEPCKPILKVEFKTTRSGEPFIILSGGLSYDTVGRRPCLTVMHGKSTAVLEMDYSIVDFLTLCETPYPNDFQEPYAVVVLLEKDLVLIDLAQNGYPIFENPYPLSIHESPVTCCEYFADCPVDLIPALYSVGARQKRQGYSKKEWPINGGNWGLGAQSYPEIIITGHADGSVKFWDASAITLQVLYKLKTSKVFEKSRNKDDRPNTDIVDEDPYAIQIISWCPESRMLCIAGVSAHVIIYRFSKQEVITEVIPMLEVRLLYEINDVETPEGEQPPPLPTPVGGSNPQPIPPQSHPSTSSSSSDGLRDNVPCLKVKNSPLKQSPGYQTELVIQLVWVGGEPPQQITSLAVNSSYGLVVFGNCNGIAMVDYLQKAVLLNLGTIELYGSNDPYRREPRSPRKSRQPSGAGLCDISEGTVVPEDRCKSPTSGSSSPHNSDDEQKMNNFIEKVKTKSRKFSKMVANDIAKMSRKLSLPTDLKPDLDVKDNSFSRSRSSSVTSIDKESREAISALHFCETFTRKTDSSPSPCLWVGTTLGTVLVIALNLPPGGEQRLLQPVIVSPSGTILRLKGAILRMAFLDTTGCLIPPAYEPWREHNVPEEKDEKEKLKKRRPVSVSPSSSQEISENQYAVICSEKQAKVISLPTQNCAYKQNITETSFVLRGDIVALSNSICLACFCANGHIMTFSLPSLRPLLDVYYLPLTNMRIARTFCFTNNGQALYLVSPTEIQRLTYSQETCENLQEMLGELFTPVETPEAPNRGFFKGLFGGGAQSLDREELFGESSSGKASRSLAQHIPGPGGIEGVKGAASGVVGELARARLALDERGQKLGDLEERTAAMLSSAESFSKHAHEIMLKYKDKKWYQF
inactive: [1] -0.011 | [2] 0.017 | [3] 0.15 | [4] -0.04 | [5] -0.027

SSR3 isoform 2 (UniProt Q9UNL2)
inactive: [1] 0.016 | [2] -0.087 | [3] -0.107 | [4] -0.078 | [5] -0.168

TBC1D5 isoform 2 (UniProt Q92609)
inactive: [1] -0.046 | [2] 0.055 | [3] 0.066 | [4] 0.003 | [5] -0.034

TK1 (UniProt P04183)
inactive: [1] 0.002 | [2] -0.008 | [3] -0.011 | [4] -0.019 | [5] 0.008

TAOK1 (UniProt Q7L7X3)
inactive: [1] 0.057 | [2] 0.095 | [3] 0.041 | [4] 0.012 | [5] 0.002

TBC1D9B (UniProt Q66K14)
inactive: [1] -0.025 | [2] 0.093 | [3] 0.042 | [4] 0.02 | [5] -0.062

SMPD4 isoform 2 (UniProt Q9NXE4)
inactive: [1] -0.25 | [2] -0.029 | [3] -0.048 | [4] -0.061 | [5] -0.097

SLC7A6 (UniProt Q92536)
inactive: [1] -0.063 | [2] 0.023 | [3] 0.053 | [4] 0.012 | [5] 0.06

STK25 (UniProt O00506)
inactive: [1] -0.022 | [2] 0.111 | [3] 0.015 | [4] -0.019 | [5] -0.016

TAOK3 (UniProt Q9H2K8)
Chain of UniProt Q9H2K8 (Q9H2K8 whole entry, looked up): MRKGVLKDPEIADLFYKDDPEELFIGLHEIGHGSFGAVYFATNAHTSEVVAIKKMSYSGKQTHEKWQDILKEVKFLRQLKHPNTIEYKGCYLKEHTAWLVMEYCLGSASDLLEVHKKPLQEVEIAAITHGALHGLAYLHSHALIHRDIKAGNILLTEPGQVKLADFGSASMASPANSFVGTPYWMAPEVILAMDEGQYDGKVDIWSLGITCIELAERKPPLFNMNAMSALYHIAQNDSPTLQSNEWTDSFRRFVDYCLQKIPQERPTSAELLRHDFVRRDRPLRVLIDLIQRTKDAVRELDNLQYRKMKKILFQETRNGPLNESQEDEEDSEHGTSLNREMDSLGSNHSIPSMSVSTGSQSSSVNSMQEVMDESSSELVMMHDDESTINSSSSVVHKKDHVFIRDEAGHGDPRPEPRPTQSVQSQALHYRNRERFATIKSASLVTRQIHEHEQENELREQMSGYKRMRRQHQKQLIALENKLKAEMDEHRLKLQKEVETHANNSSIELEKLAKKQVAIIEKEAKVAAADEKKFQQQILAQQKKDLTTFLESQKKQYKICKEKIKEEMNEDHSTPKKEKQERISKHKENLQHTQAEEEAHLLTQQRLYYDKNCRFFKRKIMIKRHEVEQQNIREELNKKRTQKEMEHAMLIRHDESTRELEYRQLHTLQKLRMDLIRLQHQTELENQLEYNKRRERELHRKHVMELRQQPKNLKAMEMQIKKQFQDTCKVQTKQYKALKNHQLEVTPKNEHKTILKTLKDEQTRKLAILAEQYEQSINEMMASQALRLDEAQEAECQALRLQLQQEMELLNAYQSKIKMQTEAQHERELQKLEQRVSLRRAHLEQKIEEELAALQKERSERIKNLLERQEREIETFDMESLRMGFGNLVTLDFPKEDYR
inactive: [1] 0 | [2] 0.057 | [3] 0.002 | [4] -0.003 | [5] -0.024

STAT3 (UniProt P40763)
Chain of UniProt P40763 (P40763 whole entry, looked up): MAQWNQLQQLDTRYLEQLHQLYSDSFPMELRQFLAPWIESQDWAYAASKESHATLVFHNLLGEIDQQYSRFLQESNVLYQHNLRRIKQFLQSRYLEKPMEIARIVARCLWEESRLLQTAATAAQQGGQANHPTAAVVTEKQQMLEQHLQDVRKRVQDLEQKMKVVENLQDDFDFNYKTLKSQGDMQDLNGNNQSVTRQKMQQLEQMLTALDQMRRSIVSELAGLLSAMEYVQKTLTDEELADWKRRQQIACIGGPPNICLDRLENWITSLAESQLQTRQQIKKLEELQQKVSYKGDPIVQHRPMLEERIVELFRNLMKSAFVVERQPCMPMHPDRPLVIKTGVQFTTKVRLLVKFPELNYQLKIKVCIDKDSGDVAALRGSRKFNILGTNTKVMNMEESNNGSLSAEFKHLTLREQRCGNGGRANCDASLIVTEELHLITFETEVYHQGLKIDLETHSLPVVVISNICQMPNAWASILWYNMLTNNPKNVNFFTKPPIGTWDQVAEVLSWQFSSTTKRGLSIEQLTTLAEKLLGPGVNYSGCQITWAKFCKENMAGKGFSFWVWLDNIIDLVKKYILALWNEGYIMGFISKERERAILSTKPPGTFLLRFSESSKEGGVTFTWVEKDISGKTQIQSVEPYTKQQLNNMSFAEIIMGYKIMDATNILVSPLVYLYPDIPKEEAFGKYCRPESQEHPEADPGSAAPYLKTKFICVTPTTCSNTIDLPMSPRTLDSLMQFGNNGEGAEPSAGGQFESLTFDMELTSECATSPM
inactive: [1] -0.033 | [2] 0.034 | [3] 0.1 | [4] 0.024 | [5] -0.006

SNX11 (UniProt Q9Y5W9)
inactive: [1] 0.004 | [2] 0.063 | [3] 0.108 | [4] 0.057 | [5] -0.027

ST3GAL2 (UniProt Q16842)
Chain of UniProt Q16842 (Q16842 whole entry, looked up): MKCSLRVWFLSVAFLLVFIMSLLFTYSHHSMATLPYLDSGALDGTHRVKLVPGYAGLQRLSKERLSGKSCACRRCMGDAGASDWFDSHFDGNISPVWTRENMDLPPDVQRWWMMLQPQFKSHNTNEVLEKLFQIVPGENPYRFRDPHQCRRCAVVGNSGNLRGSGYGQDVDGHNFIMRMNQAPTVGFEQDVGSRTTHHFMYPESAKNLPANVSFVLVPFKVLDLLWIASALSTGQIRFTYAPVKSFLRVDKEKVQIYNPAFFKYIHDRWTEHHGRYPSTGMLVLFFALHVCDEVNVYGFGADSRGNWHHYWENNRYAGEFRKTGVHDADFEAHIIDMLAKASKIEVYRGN
inactive: [1] 0.083 | [2] 0.006 | [3] 0.011 | [4] 0.005 | [5] 0.007

SLC44A2 isoform 2 (UniProt Q8IWA5)
Chain of UniProt Q8IWA5 (Q8IWA5 whole entry, looked up): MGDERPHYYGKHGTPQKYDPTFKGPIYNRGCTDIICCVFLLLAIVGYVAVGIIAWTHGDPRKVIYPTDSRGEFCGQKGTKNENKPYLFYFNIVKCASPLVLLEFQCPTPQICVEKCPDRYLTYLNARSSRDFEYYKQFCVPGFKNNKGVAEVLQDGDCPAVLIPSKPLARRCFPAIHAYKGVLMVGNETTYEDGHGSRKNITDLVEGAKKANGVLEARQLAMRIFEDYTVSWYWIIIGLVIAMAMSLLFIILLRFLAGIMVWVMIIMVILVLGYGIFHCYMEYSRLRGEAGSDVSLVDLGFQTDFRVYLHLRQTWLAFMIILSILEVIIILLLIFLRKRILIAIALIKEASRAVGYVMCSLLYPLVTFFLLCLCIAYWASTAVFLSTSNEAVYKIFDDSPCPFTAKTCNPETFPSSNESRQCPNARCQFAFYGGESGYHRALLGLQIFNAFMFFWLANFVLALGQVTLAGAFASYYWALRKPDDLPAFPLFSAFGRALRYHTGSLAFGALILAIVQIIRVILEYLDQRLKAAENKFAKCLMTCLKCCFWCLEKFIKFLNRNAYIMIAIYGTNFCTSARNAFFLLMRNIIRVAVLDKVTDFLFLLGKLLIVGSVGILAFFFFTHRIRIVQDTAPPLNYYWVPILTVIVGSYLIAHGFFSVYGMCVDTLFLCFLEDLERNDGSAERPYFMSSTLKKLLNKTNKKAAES
inactive: [1] 0.002 | [2] 0.077 | [3] -0.022 | [4] -0.045 | [5] 0.065

SMC5 (UniProt Q8IY18)
inactive: [1] 0.017 | [2] 0.045 | [3] -0.006 | [4] -0.028 | [5] -0.005
